The list is not random: actives were taken first. Their share in the collection is about 4.1%.
BoNT F protease: BoNT/F light chain protease inhibitors, primary screen, biochemical, flow cytometry, MLPCN library; Botulinum neurotoxin type F light chain protease (Clostridium botulinum); actives 0.22% (n = 360,000); inhibition, % at 10 µM; AID 588497, 2011; Multiplex microsphere protease cleavage assay; in the data active means inhibition above about 35%, passing the limit was not always enough; inconclusive means no clear call, values can overlap the other calls; further: plate controls were buffer without enzyme for full effect and enzyme alone for no effect
DUSP3 inh: VHR1 phosphatase inhibitors, primary screen, biochemical, absorbance, uHTS; recombinant VHR phosphatase, pNPP absorbance; inhibition, % at 13.3 µM; AID 1654, 2009; Dual specificity protein phosphatase 3 (Homo sapiens), P51452; actives 0.52% (n = 290,000); in the data active means inhibition above about 50%
Target sequence (P51452 whole entry, looked up): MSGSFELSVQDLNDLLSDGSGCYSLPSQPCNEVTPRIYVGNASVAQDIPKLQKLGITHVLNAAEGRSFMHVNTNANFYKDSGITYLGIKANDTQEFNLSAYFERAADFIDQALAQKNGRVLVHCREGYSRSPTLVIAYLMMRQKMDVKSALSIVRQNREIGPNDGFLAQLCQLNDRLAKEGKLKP
BoNT A protease: BoNT/A light chain protease inhibitors, primary screen, biochemical, flow cytometry, MLPCN library. Botulinum neurotoxin type A light chain protease (Clostridium botulinum A str. ATCC 3502). multiplex microsphere protease substrate cleavage. inhibition, % at 10 µM. actives 0.17% (n = 360,000); further: plate controls were buffer without enzyme for full effect and enzyme alone for no effect
Anthrax LF prot: Bacillus anthracis LF protease inhibitors, primary screen, biochemical, multiplex microsphere, MLPCN library | Lethal factor (Bacillus anthracis), P15917 | multiplex microsphere protease cleavage assay | inhibition, % at 10 µM | actives 0.12% (n = 360,000) | AID 588501, 2011; further: plate controls were buffer without enzyme for full effect and enzyme alone for no effect
Autofluor counter: flagged as autofluorescent in microsphere protease counterscreen. actives 3.1% (n = 360,000). compound autofluorescence counterscreen, microsphere flow cytometry; active compounds read high. AID 624483. fluorescence intensity (test concentration not listed); in the data active means fluorescence intensity above about 16000; inconclusive means no clear call, values can overlap the other calls
MazF activator: activators of E. coli MazEF toxin-antitoxin RNase, primary screen, biochemical, fluorescence, uHTS. Endoribonuclease toxin MazF (Escherichia coli (strain K12)), P0AE70. FAM/BHQ RNA-DNA oligo cleavage fluorescence, 5 h. activation, % at 20 µM. actives 0.32% (n = 350,000); in the data active means activation above about 50%
Target sequence (P0AE70 whole entry, looked up): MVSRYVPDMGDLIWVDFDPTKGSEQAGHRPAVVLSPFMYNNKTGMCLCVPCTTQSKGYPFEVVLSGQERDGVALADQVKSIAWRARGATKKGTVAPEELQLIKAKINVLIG
* marks the source's active call; other numbers are inactive results; ? = inconclusive; · = no result given; + = active, no number. Unless noted, no stated cut-off is given here; in the data, active means inhibition above about 30%; inconclusive means no clear call, values can overlap the other calls; inactive means below that.

SMILES	BoNT F protease	DUSP3 inh	BoNT A protease	Anthrax LF prot	Autofluor counter	MazF activator
COc1ccc(C(=O)/C=C/Nc2cccc(O)c2)cc1	1.2	6.5	?	-11.6	20620*	4.5
Cc1ccccc1N1CC(=O)N(c2ccccc2C)CC1=O	-9.9	27.8	-1.0	-5.1	2865	5.0
COCCn1c(SCC(=O)NCCc2ccccc2)nnc1-c1ccco1	-3.3	35.9	-2.8	-1.0	17231*	-2.8
Cc1oc(-c2ccccc2Cl)nc1CSCC(=O)NC1CCCC1	-2.1	32.9	-0.3	-2.6	3784	1.9
CC(NC(=O)c1ccco1)C(=O)OCc1cccc(Cl)c1 (stereo not drawn)	-10.0	-13.1	-5.5	-1.0	25194*	-1.8
Cc1ccccc1NS(=O)(=O)c1cc(C(=O)NCc2ccco2)ccc1C	10.3	3.5	0.0	3.5	7208	-6.2
CC(C)(C)c1cc(NS(=O)(=O)c2ccc3c(c2)OCCO3)on1	9.6	29.0	7.1	3.2	13966	-6.9
Cc1nn(Cc2ccccc2)c(C)c1NC(=O)c1cc(-c2ccc3c(c2)OCO3)on1	-2.5	22.6	?	0.8	16514*	-18.6
ONC(=Nc1ccccc1)C(=Nc1ccccc1)NO	-2.7	57.4*	-0.3	-1.9	3061	2.7
CCc1c(C)sc(NC(=O)c2ccco2)c1C(=O)N1CCOCC1	6.6	39.0	0.5	0.1	7749	-3.3
COc1ccc(-c2nnn(CC(=O)N(CC(=O)NCCC(C)C)Cc3cccs3)n2)cc1OC	-2.5	13.0	?	-2.7	16733*	-4.4
Cc1nc(Nc2nc(CSc3nc4ccccc4[nH]3)cc(=O)[nH]2)nc2ccccc12	5.2	8.1	1.9	0.1	9543	-69.6
Cc1cc(C)nc(N2CCC(C(=O)NC3CCCc4ccccc43)CC2)n1 (stereo not drawn)	8.0	19.4	6.3	0.5	19820*	2.7
CCCn1c(NC(=O)c2ccc(C)cc2)nc2ccccc21	-9.4	5.6	0.1	2.7	3679	6.2
CSCCC(NC(=O)c1ccco1)C(=O)N(C)CC(=O)Nc1ccccc1Br (stereo not drawn)	-9.5	·	-3.2	-2.0	?	-2.5
CCN1C(=O)/C(=C\N2CCCCCC2)SC1=S	-4.5	20.0	-0.1	-0.8	3748	-2.1
CCOC(=O)c1c(-n2c(C)cc(C=C3C(=O)NC(=S)NC3=O)c2C)sc2c1CCCC2	28.6	-3.7	36.2*	37.6*	9156	-49.0
O=C(O)c1ccccc1-c1ccc(/C=C/c2cc(C(F)(F)F)[nH]c(=O)n2)o1	-4.2	20.4	-0.7	-5.1	3632	745.0*
CC(C)(C)C(=O)c1c(N)[nH]c(C(=O)c2ccccc2)c1-c1ccc(Br)cc1	-7.4	·	-1.1	4.1	6129	·
Cn1c(N)c(C(=O)COC(=O)c2ccco2)c(=O)n(C)c1=O	12.0	57.1*	-0.5	1.1	6098	2.7
CCCC(=O)N1CCCC1(C)C(=O)Nc1ccc(OC(F)F)cc1 (stereo not drawn)	-3.2	·	-0.5	-4.9	3651	·
COC(=O)c1ccc(NC(=O)COc2ccc(C3C(C#N)=C(N)Oc4c3ccc3ccccc43)cc2OC)cc1 (stereo not drawn)	-1.4	13.2	1.4	5.2	4068	-15.1
COCCOC(=O)c1c(C)n(C)c2ccc(OC(=O)N(C)C)cc12	-3.5	-9.8	-0.7	-0.3	22829*	-0.6
O=S(=O)(NCCO)c1ccc2c(c1)Cc1cc(S(=O)(=O)NCCO)ccc1-2	2.7	34.4	0.2	-15.1	4037	9.3
Cc1cccn2c(=O)c3cc(C(=O)NCc4ccco4)c(=N)n(C(C)C)c3nc12	-3.0	-15.6	1.9	1.7	16268*	10.1
SMILES	BoNT F protease	DUSP3 inh	BoNT A protease	Anthrax LF prot	Autofluor counter	MazF activator
Cc1ccc(NC(=O)NNC(=O)C2CC(c3cccs3)=NO2)cc1 (stereo not drawn)	6.5	27.9	-0.8	0.0	6134	-1.2
Brc1cc(Br)c2nc(-c3ccc(N4CCOCC4)cc3)ccc2c1	9.7	-7.3	?	23.9	19443*	1.9
CCN(CC(=O)Nc1ccc(OC)cc1)C(=O)c1ccc(N2CCCC2=O)cc1	2.7	·	0.1	1.0	8717	3.0
CCOC(=O)c1sc(-c2ccc(Br)cc2)cc1N	1.7	13.2	3.8	-2.8	18598*	-1.1
CCCCOC(=S)NC(=O)c1sc2ccccc2c1Cl	-1.2	-16.9	-0.6	-2.5	23574*	-3.1
CCn1c(CC(=O)Nc2ccccc2F)nnc1SCC(=O)Nc1nncs1	-5.5	1.4	-3.2	1.1	6946	7.9
CC(C(=O)Nc1ccccc1C(=O)N1CCCC1)n1nnc2ccccc21 (stereo not drawn)	-5.4	9.1	-3.1	-0.5	21214*	2.3
Cn1cnnc1SCC(=O)NCCC(c1ccccc1)c1ccccc1	-8.5	-3.8	-0.4	-1.0	2429	8.5
COc1cccc(C2=NOC(C(=O)Nc3cc(OC)c(OC)c(OC)c3)C2)c1 (stereo not drawn)	-3.0	20.8	-2.8	-4.1	21270*	-2.0
c1cc(CNc2ccc3c(c2)OCO3)ccn1	·	10.0	·	·	·	2.8
N#C/C(=C\C1=C(N2CCOCC2)C(=C/c2cccc([N+](=O)[O-])c2)/CC1)C(=O)Nc1ccccc1F	-7.1	-5.3	5.5	0.5	3183	+
C[C@@H]1CN([C@@H](C)CO)C(=O)c2cc(NC(=O)CCN3CCOCC3)ccc2O[C@@H]1CN(C)C(=O)Nc1ccccc1	-3.1	·	0.0	3.9	2920	3.5
O=C1OCC(Cn2c3ccccc3c3ccccc32)O1 (stereo not drawn)	2.5	25.8	0.7	0.9	23400*	4.5
Cc1ccc(C(=O)CCC(=O)CCC(=O)O)cc1	-7.5	·	0.1	-3.4	11167	1.8
CCOc1ccc(NC(=O)c2cccc(S(=O)(=O)NCc3cccnc3)c2)cc1	6.1	·	-0.4	-5.8	3785	4.8
Cc1ccccc1Nc1nn2c(=O)c3ccccc3nc2s1	-2.4	8.5	0.0	0.4	23125*	30.6
O=c1c2cc(N3CCOCC3)ccc2[nH]c(=S)n1CCCN1CCCCCC1	-5.0	9.4	?	-5.3	21083*	1.2
CCOC(=O)/C(=N\Nc1cccc(C(F)(F)F)c1)N1CCOCC1	-1.0	-10.8	0.0	-3.3	4396	-12.9
CCOC(=O)N1CCC(NC(=O)c2ccc3c(c2)N(C)C(=O)/C(=C/c2cccc(OC)c2)S3)CC1	-3.6	2.3	0.2	0.9	5265	4.5
Nc1nc2c(ncn2[C@@H]2O[C@H](CNCc3ccc(Oc4cc(-n5cccn5)ncn4)cc3)[C@@H](O)[C@H]2O)c(=O)[nH]1	-14.3	·	-0.2	-7.9	5734	·

Bioassay records deposited in PubChem by several laboratories.
